Binding signal data for 43 sequences are collected here from publication PMC7819943, “Rice protein-binding microarrays: a tool to detect cis-acting elements near promoter regions in rice”.

In all, about 68,000 sequences were measured (“fluorescence intensity (a.u.)”: median about 9,100, highest 2% from about 16,000 on). The sample holds the highest values, similar sequences and a random draw of the others, so the mix is not that of the screen.

Chain of OsWRKY34 (Q0JBA9 entry or part of it): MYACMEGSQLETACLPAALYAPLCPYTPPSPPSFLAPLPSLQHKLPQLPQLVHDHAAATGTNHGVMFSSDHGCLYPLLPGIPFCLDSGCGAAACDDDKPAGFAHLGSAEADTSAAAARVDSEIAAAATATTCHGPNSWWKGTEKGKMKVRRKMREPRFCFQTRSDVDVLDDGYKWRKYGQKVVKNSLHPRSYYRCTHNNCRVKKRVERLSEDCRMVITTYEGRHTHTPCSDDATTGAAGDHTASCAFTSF

The experiment addresses OsWRKY34 (Oryza sativa, UniProt Q0JBA9 1-250). Put plainly: protein-binding microarray (RPBM); PBS, 2% BSA, 51.3 ng/ul salmon testes DNA, 50 uM zinc acetate, 200 nM TF, 25 C, 1 h; high values mean tight binding. To be noted: protein: recombinant; tags: N-terminal polyhistidine and DsRed monomer fusion (pET32a); label: CyDye5-dUTP incorporated in the synthesized complementary strand; 3' TTTTT single-stranded linker to array surface; dsDNA, one strand shown. Summed up: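 Binding signal is defined as the fluorescence intensity of each feature in arbitrary units, read on an Axon 4000B scanner. Transcription factors with N-terminal polyhistidine and DsRed fusions came from E. coli BL21-CodonPlus and were purified on Ni–NTA. They were incubated at 200 nM for 1 h at 25 °C on a custom Agilent array that had been made double-stranded with Cy5-dUTP, with 50 µM zinc acetate present, and the array was washed.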
In the case of “TGTTTCTATCTCGTATCTTCTCTTCCAAGCATGTATTTCCCGGAGTCACCTAGTGCAG”, the binding signal is 8650 fluorescence intensity (a.u.).

“TTTCACCTAGTCCTAGCCTAATTCGTCTATCTTTATCAATCGGAGTCACCTAGTGCAG”: the binding signal was 9710 fluorescence intensity (a.u.).

Turning to “TGATTTTTTAGGGAGGGGTGGTTAGTATAAGAGGGTTTTCCGGAGTCACCTAGTGCAG”, the binding signal was 20000 fluorescence intensity (a.u.).

“CGTACTATAATTTTGTCATTCCTGTTGAAATTTTATAATTCGGAGTCACCTAGTGCAG”: the binding signal is 9340 fluorescence intensity (a.u.).

Consider “TCTTACTTGCATGTGAACACCTCTTTGTCGGTTTTTCCATCGGAGTCACCTAGTGCAG”, for which the binding signal was 10400 fluorescence intensity (a.u.).

On to “CCCGTGTCTTGTGTGTTTCCATTCTCGCGAACCTTCCACACGGAGTCACCTAGTGCAG”, for which the binding signal is 9910 ± 264 fluorescence intensity (a.u.).

For “GTACTGGCTTGGCTGGGTCGGGCTCGGGCTGGGCCATGAACGGAGTCACCTAGTGCAG”, the binding signal is 8340 fluorescence intensity (a.u.).

As to “TCTCCTCTTCTTTTTCTTCCTTCCTTTTACTCGCTCGCTCCGGAGTCACCTAGTGCAG”, the binding signal is 9930 fluorescence intensity (a.u.).

Turning to “TTTTTTCTCACATGTTTGACCATTCGTCTTATTCAAAAAACGGAGTCACCTAGTGCAG”, the binding signal is 8550 fluorescence intensity (a.u.).

Consider “CGCCGGTACGTTTTCCCCGCCGCCGCCTTTCCGGCCGGCCCGGAGTCACCTAGTGCAG”, for which the binding signal was 8950 fluorescence intensity (a.u.).

As for “TCCGTTTCGAAATGCTTGACGCCGTTGACTTTTTTAAACACGGAGTCACCTAGTGCAG”, the binding signal was 19400 fluorescence intensity (a.u.).

Turning to “CTACCGCATCCCCTCCCTCTCTCGGCGAGCCGAATCCATGCGGAGTCACCTAGTGCAG”, the binding signal is 8270 fluorescence intensity (a.u.).

As to “GGGTTGGTCCGCGTTCTTGCCTCCTGGTTGGCCGATGTTTCGGAGTCACCTAGTGCAG”, the binding signal was 15700 fluorescence intensity (a.u.).

In the case of “CCGCTCTCCTACTGCTCGGCCAACCAGTCATGCACACATACGGAGTCACCTAGTGCAG”, the binding signal is 8790 fluorescence intensity (a.u.).

Take “TCGCCGTTCGCTGGTATATGCCGTTGTCTTGGAATCATCTCGGAGTCACCTAGTGCAG”: the binding signal was 11100 fluorescence intensity (a.u.).

In the case of “GCGTTTTTGTCTCTCTGCTCTCTGCTGCTGCTGCTGGGTCCGGAGTCACCTAGTGCAG”, the binding signal was 11300 fluorescence intensity (a.u.).

“TTTTGTGTATGTTTCGGTGGGAATTTGAGGGTTGTGTTTTCGGAGTCACCTAGTGCAG”: the binding signal is 14200 fluorescence intensity (a.u.).

Turning to “GGCAATCCGGTGCTCCTTGTCTGAACTCTCTCAATCTCAACGGAGTCACCTAGTGCAG”, the binding signal is 8040 fluorescence intensity (a.u.).

Regarding “ACACATATTTATTTTCTCCACTACCACAGAAGGAACTTTTCGGAGTCACCTAGTGCAG”, the binding signal was 9140 fluorescence intensity (a.u.).

In the case of “TGATTTTTTTTTTGTTTCACAGTGCACAGACCAATGTTTCCGGAGTCACCTAGTGCAG”, the binding signal was 8320 fluorescence intensity (a.u.).

On to “TAAAATTCTGTTCCGCCGCGTTTGCCCTCGTCAACTAATCCGGAGTCACCTAGTGCAG”, for which the binding signal was 9750 fluorescence intensity (a.u.).

Consider “TCCCTTTTGAGTACCACTGCTGATATCTGGATGCCCGTCACGGAGTCACCTAGTGCAG”, for which the binding signal was 8080 fluorescence intensity (a.u.).

Turning to “TTCCTCCGTCTGCGTGCCGGCTTCTGTCTTCCTCCGCGCGCGGAGTCACCTAGTGCAG”, the binding signal was 17300 fluorescence intensity (a.u.).

Consider “ATCGACCTCCATTTTAACGTACGACTCCCTAAGAGACCCGCGGAGTCACCTAGTGCAG”, for which the binding signal was 9660 fluorescence intensity (a.u.).

On to “TAGATGACGCCGTTGATTTTTTTCTCACATATTTGACCATCGGAGTCACCTAGTGCAG”, for which the binding signal is 10700 fluorescence intensity (a.u.).

As to “TTGAAACTAAACAAGGCATTTAGCTCAAACCCTCATTGACCGGAGTCACCTAGTGCAG”, the binding signal was 8470 fluorescence intensity (a.u.).

For the sequence “ACGTTAGTTAAAAAGTCAACGGCGTCATCCATTAAAATACCGGAGTCACCTAGTGCAG”, the binding signal is 8900 fluorescence intensity (a.u.).

As for “CCTCTCCCTACTACTGTCGTATCGTCTCCTACCTCGCCTCCGGAGTCACCTAGTGCAG”, the binding signal is 8340 fluorescence intensity (a.u.).

For the sequence “CCTCCCTTGTTTTCTGTACCAATACGTGATGCACCGGTCTCGGAGTCACCTAGTGCAG”, the binding signal was 8440 fluorescence intensity (a.u.).

Take “GCCATTTGTACGTTTCTATTTTCTCAGTAATCAGACCATTCGGAGTCACCTAGTGCAG”: the binding signal is 11600 fluorescence intensity (a.u.).

Take “TTGGTCTCTCCTCGTCGCTGGGGTTCTTTGTTCTTGTAGTCGGAGTCACCTAGTGCAG”: the binding signal was 10000 fluorescence intensity (a.u.).

In the case of “TAATATATGATCATACTTGTTTTATATACATTGTGTCTTGCGGAGTCACCTAGTGCAG”, the binding signal is 9830 fluorescence intensity (a.u.).

Consider “GCAGCATCACCCGCAGCCGCCGCCGCCGCCGCCATGGACTCGGAGTCACCTAGTGCAG”, for which the binding signal was 10100 fluorescence intensity (a.u.).

On to “TTCGTTGACCAAGTTTAATTCAAATTCAATTCAATTTTAACGGAGTCACCTAGTGCAG”, for which the binding signal is 9760 fluorescence intensity (a.u.).

In the case of “ATAAGACGAACGGTTAAAAATGTGCCAAAAAGTCAACGGCCGGAGTCACCTAGTGCAG”, the binding signal is 9640 fluorescence intensity (a.u.).

In the case of “TTAGTGATTTCTTGTCTCCTGATCATCTGTAGTCTGTAGACGGAGTCACCTAGTGCAG”, the binding signal was 8160 fluorescence intensity (a.u.).

Consider “CACCTTGACTCAGCGTGGTTGACTCTAGTCAACTTGTCACCGGAGTCACCTAGTGCAG”, for which the binding signal was 10400 fluorescence intensity (a.u.).

In the case of “GATCCTCTGTTTTATCTACGCGTTCCTATCAAATTCCTTTCGGAGTCACCTAGTGCAG”, the binding signal is 16800 fluorescence intensity (a.u.).

As to “TGTTGTTGTGGTGGTGGTGGTGGTGGTAGTGCGTGAGTGACGGAGTCACCTAGTGCAG”, the binding signal is 21200 fluorescence intensity (a.u.).

With “CCTGATCGGATTTGGTTGGCTGGTGCTCTAGATGATGTACCGGAGTCACCTAGTGCAG”, the binding signal was 8170 fluorescence intensity (a.u.).

Consider “CTCCTGGCAACCCCATGCACTGCTTTTGCTGCCCTTAAGTCGGAGTCACCTAGTGCAG”, for which the binding signal is 8620 fluorescence intensity (a.u.).

Consider “CTCTCTTTCTTCTTTGTGTCTTTGTTTCTTTTCTTTTTTCCGGAGTCACCTAGTGCAG”, for which the binding signal was 14700 fluorescence intensity (a.u.).

Regarding “GCTGCCCGCTCTAATCTGTTTTGTCTCCATCTGCTATGATCGGAGTCACCTAGTGCAG”, the binding signal was 8950 fluorescence intensity (a.u.).
